These results are taken from PubChem BioAssay (NCI).

Test systems include SR leukemia; RPMI-8226 leukemia; OVCAR-8 ovarian; OVCAR-5 ovarian; OVCAR-4 ovarian; SK-OV-3 ovarian; IGROV1 ovarian; OVCAR-3 ovarian; HS 578T breast; NCI/ADR-RES ovarian; T-47D breast; BT-549 breast; MDA-MB-435 melanoma; SW-620 colon; MCF7 breast; HCT-116 colon; HCC-2998 colon; KM12 colon.
Common to all, as to test: NCI-60 one-dose screen, 48 h (100 = growth as untreated, 0 = no growth, -100 = all killed)
Common to all, as to conditions: 10 µM

This is part of a sample that, as a whole, favours compounds with a hit. Of some 83,000 tested, about 20% had one in any assay.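 Each cell line was grown in a 96-well plate and treated with one concentration of compound for 48 hours. Values below 10 were considered active.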 A number with no mark means an inactive call. Active and inactive are the calls of the source.

Turning to `Cc1ccc(-c2cc(-c3cccc(Nc4ccnc5cc(Cl)ccc45)c3)nc3nc(N)[nH]c(=O)c23)cc1`, the growth with SR leukemia is 48.9%; with RPMI-8226 leukemia it was 92.8%; with OVCAR-8 ovarian it was 92.5%; in the assay with OVCAR-5 ovarian it was 108%; in the assay on OVCAR-4 ovarian it was 111%; in the assay on SK-OV-3 ovarian, 111%. Moreover, the growth was 76.7% with IGROV1 ovarian; 92.7% in the assay with OVCAR-3 ovarian; 104% in the assay on HS 578T breast; 100% in the assay with NCI/ADR-RES ovarian; 35% in the assay with T-47D breast; 86.4% with BT-549 breast. Moreover, the growth was 99.8% in the assay with MDA-MB-435 melanoma; 95.8% with SW-620 colon; 72.5% with MCF7 breast; 91.3% in the assay on HCT-116 colon; 91.5% in the assay with HCC-2998 colon; 70.5% with KM12 colon.

Consider `COc1ccc(/C=C(\c2cc(OC)c(OC)c(OC)c2)c2nnc(-c3cccs3)o2)cc1`, for which the growth in the assay on SR leukemia is 78.3%; in the assay with RPMI-8226 leukemia, 83.9%; in the assay on OVCAR-8 ovarian it was 47.6%; in the assay on OVCAR-5 ovarian, 99.4%; in the assay on OVCAR-4 ovarian it was 26.6%; with SK-OV-3 ovarian, 62.7%. In addition, the growth is 71.7% in the assay on IGROV1 ovarian; 82.6% in the assay with OVCAR-3 ovarian; 43.6% with HS 578T breast; 66.4% in the assay on NCI/ADR-RES ovarian; 78.7% in the assay on T-47D breast; 84.4% in the assay on BT-549 breast. Further, the growth is 65.9% in the assay on MDA-MB-435 melanoma; 89.1% with SW-620 colon; 72.4% with MCF7 breast; 66.4% with HCT-116 colon; 89.2% in the assay with HCC-2998 colon; 90% with KM12 colon.

With `Cc1cc(OI)c(C(C)C)cc1-c1cc(C(C)C)c(OI)cc1C`, the growth in the assay with SR leukemia is 84.8%; in the assay on RPMI-8226 leukemia, 103%; with OVCAR-8 ovarian it was 104%; in the assay with OVCAR-5 ovarian, 94.4%; in the assay on OVCAR-4 ovarian, 109%; with SK-OV-3 ovarian it was 92.4%. Also, the growth was 98% with IGROV1 ovarian; 108% with OVCAR-3 ovarian; 109% in the assay on HS 578T breast; 102% in the assay on NCI/ADR-RES ovarian; 81.6% in the assay on T-47D breast; 111% in the assay on BT-549 breast. Besides, the growth was 112% with MDA-MB-435 melanoma; 113% with SW-620 colon; 92.6% in the assay on MCF7 breast; 101% in the assay with HCT-116 colon; 105% in the assay with HCC-2998 colon; 101% with KM12 colon.

`COc1cc(OC)cc(N2CCN(C(=O)Nc3nc4cc(F)ccc4nc3OC)CC2)c1`: the growth in the assay with SR leukemia is 8.23% (active); in the assay on RPMI-8226 leukemia, 22.7%; in the assay on OVCAR-8 ovarian, 12.7%; in the assay with OVCAR-5 ovarian it was 49%; in the assay on OVCAR-4 ovarian, 44%; in the assay with SK-OV-3 ovarian it was 14.4%. Moreover, the growth with IGROV1 ovarian is 17.6%; with OVCAR-3 ovarian, -11.8% (active); in the assay on HS 578T breast it was 37.6%; in the assay on NCI/ADR-RES ovarian it was -2.42% (active); in the assay on T-47D breast, 70.4%; in the assay on BT-549 breast, 24.4%. The growth is -31.9% (active) in the assay with MDA-MB-435 melanoma; 22% in the assay on SW-620 colon; 23.4% in the assay with MCF7 breast; 0.21% (active) in the assay with HCT-116 colon; 21.4% in the assay on HCC-2998 colon; 13.7% with KM12 colon.

Take `CCN(CC)CC(O)Cc1ccc(OC)cc1` (configuration not stated): the growth with SR leukemia was 104%; with RPMI-8226 leukemia, 108%; in the assay with OVCAR-8 ovarian, 110%; in the assay on OVCAR-5 ovarian, 106%; in the assay with OVCAR-4 ovarian, 113%; in the assay on SK-OV-3 ovarian, 114%. In addition, the growth in the assay with IGROV1 ovarian was 122%; in the assay with OVCAR-3 ovarian, 125%; with HS 578T breast, 107%; with NCI/ADR-RES ovarian it was 113%; in the assay on T-47D breast, 104%; in the assay with BT-549 breast, 121%. For the same compound, the growth is 102% in the assay with MDA-MB-435 melanoma; 114% with SW-620 colon; 111% in the assay with MCF7 breast; 111% in the assay with HCT-116 colon; 111% with HCC-2998 colon; 116% with KM12 colon.

Regarding `O=C(COCc1c(-c2ccccc2)no[n+]1[O-])Nc1nc(-c2ccc(Cl)cc2)cs1`, the growth in the assay on SR leukemia is 98.2%; with RPMI-8226 leukemia it was 109%; with OVCAR-8 ovarian it was 101%; with OVCAR-5 ovarian, 109%; in the assay on OVCAR-4 ovarian, 111%; in the assay on SK-OV-3 ovarian, 95.1%. Besides, the growth was 112% in the assay on IGROV1 ovarian; 102% with OVCAR-3 ovarian; 99.6% in the assay with HS 578T breast; 101% with NCI/ADR-RES ovarian; 103% with T-47D breast; 102% with BT-549 breast. For the same compound, the growth in the assay on MDA-MB-435 melanoma was 111%; with SW-620 colon, 101%; in the assay with MCF7 breast, 96.3%; with HCT-116 colon, 104%; with HCC-2998 colon it was 104%; in the assay with KM12 colon, 101%.

On to `O=C(O)CNS(=O)(=O)c1ccc(OCCOc2ccc(S(=O)(=O)NCC(=O)O)cc2)cc1`, for which the growth with SR leukemia was 103%; in the assay with RPMI-8226 leukemia, 109%; in the assay on OVCAR-8 ovarian it was 102%; in the assay on OVCAR-5 ovarian, 104%; in the assay on OVCAR-4 ovarian it was 115%; with SK-OV-3 ovarian, 103%. For the same compound, the growth in the assay on IGROV1 ovarian was 106%; in the assay with OVCAR-3 ovarian, 103%; in the assay with HS 578T breast, 99.4%; with NCI/ADR-RES ovarian it was 103%; in the assay with T-47D breast, 93.5%; in the assay on BT-549 breast, 105%. Also, the growth in the assay on MDA-MB-435 melanoma was 113%; in the assay with SW-620 colon it was 103%; in the assay on MCF7 breast, 98.6%; in the assay with HCT-116 colon, 103%; in the assay with HCC-2998 colon, 98.1%; in the assay with KM12 colon it was 99.5%.

On to `O=C1/C(=C/c2ccc(O)cc2)Oc2ccc(Cl)cc21`, for which the growth in the assay with SR leukemia is 109%; with RPMI-8226 leukemia, 119%; with OVCAR-8 ovarian, 79.4%; in the assay with OVCAR-5 ovarian, 106%; in the assay on OVCAR-4 ovarian, 120%; in the assay with SK-OV-3 ovarian, 111%. Besides, the growth in the assay with IGROV1 ovarian was -27.4% (active); in the assay with OVCAR-3 ovarian it was 92.9%; with HS 578T breast it was 87.1%; in the assay with NCI/ADR-RES ovarian, 87.3%; in the assay on T-47D breast, 72.2%; in the assay with BT-549 breast, 63.1%. The growth in the assay on MDA-MB-435 melanoma is 82.5%; in the assay on SW-620 colon it was 103%; with MCF7 breast, 43.2%; in the assay on HCT-116 colon, 65.7%; in the assay on HCC-2998 colon, 101%; in the assay with KM12 colon, 101%.

For the compound `COc1ccc(-n2nnc3c(sc4ccccc43)c2=O)cc1`, the growth is 51.1% in the assay with SR leukemia; 72% in the assay on RPMI-8226 leukemia; 29.1% in the assay with OVCAR-8 ovarian; 80.2% in the assay on OVCAR-5 ovarian; -46.9% (active) in the assay on OVCAR-4 ovarian; -15.6% (active) in the assay on SK-OV-3 ovarian. In addition, the growth is -0.829% (active) in the assay on IGROV1 ovarian; 24% with OVCAR-3 ovarian; 21.4% in the assay on HS 578T breast; 52.9% in the assay with NCI/ADR-RES ovarian; 35.5% in the assay with T-47D breast; 102% with BT-549 breast. For the same compound, the growth is 69% in the assay on MDA-MB-435 melanoma; 83.9% with SW-620 colon; 80.4% in the assay with MCF7 breast; 5.85% (active) with HCT-116 colon; 74.9% in the assay with HCC-2998 colon; 70.2% with KM12 colon.
